Shiga inhibitor: A qHTS for Small Molecule Inhibitors of Shiga Toxin. Vero cells, Shiga toxin protein synthesis inhibition reporter. hit rate 9.2% among 290,000. inhibition, % at 38.7 µM; in the data active = inhibition mostly above about 28%, no sharp cut-off; inactive = mostly below about 43%
FBPA Giardia inh: qHTS Assay for Inhibitors of Fructose-1,6-bisphosphate Aldolase from Giardia Lamblia | A8B2U2 | purified Giardia FBPA | Potency, µM (series often up to 59.6 µM), hits mostly inhibitors | hit rate 0.71% among 290,000 | AID 2451, 2010; also: nearly all actives have a fitted effect of over 55% in size
Target sequence (A8B2U2 whole entry, looked up): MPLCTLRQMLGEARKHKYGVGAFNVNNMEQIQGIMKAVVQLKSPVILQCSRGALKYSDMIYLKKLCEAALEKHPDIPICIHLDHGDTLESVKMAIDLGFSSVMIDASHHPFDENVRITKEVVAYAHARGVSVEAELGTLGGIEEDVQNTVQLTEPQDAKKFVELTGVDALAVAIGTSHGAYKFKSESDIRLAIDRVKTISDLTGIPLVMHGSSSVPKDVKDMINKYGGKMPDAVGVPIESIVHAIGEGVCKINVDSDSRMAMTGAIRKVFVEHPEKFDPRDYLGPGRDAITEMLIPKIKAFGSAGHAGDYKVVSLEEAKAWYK
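Giardia FBPA (40 nM reagent) was preincubated 10 min at RT with compound (up to 57.5 uM final), then substrate plus GAPDH/TPI/NAD/arsenate coupling system with diaphorase/resazurin was added; resorufin fluorescence (525/598 nm) was read after 20 min.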
CHX counter: Cycloheximide Counterscreen for Small Molecule Inhibitors of Shiga Toxin; cell reporter, cycloheximide protein synthesis inhibition counterscreen; max response, %; hit rate 12% among 300,000; in the data active = max response mostly above about 13%, no sharp cut-off; inactive = mostly below about 14%; also: read at 38.3 µM for the half of the compounds with a filed dose
RE007 growth inh: qHTS Assay for Inhibitors of the HIV-1 protein Vpr; hit rate 0.21% among 360,000; Potency, µM (highest dose often 92.2 µM), hits mostly inhibitors; S. pombe RE007 Vpr strain, BacTiter-Glo ATP luminescence, 24 h; active = well fitted falling curve with a large enough effect; inconclusive = small, poorly fitted or top-dose-only effect; inactive = no such curve, though single readings can be large or run the other way; also: nearly all actives have a fitted effect of over 50% in size
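Fission yeast RE007 carrying one integrated HIV-1 vpr copy, seeded at OD 0.01 in PMG+AL medium with 23 nL pinned compound. Grown 24 h at 30 degrees; viability read by BacTiter-Glo luminescence after 5 min.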
LmPK inh: qHTS Assay for Inhibitors of Leishmania Mexicana Pyruvate Kinase (LmPK); Q27686; purified LmPK, Kinase-Glo ATP luminescence, 1 h; Potency, µM (highest dose often 57.5 µM), usual class: inhibitors; hit rate 0.37% among 290,000
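ATP generated from ADP (0.1 mM) and PEP (0.5 mM) by 0.1 nM LmPK over 1 h at room temperature (pH 7.2 imidazole buffer) was detected by coupled luciferase luminescence. Values were normalized to uninhibited and no-enzyme wells.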
TbPYK inhibitor: qHTS of Trypanosoma Brucei Inhibitors; AID 624173, 2012; Potency, µM (top dose mostly 76.8 µM), usual class: inhibitors; hit rate 0.12% among 410,000; TbPYK enzyme, Kinase-Glo Plus ATP luminescence, 45 min; also: nearly all actives have a fitted effect of over 50% in size
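Enzyme and substrate buffer are dispensed first and compound is pin-transferred. ADP at 130 uM final then starts the reaction, which runs 45 min at room temperature. Detection reagent is added for 10 min before luminescence is imaged.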
A number is an active result; – = inactive; ? = inconclusive; · = no result given; + = active, no number. Shown is part of a subset that was picked to be rich in hits. Unless noted, calls follow the shape of the dose curve; as a rule, active = well fitted curve in the direction sought with a large enough effect; inconclusive = small, poorly fitted or top-dose-only effect, or another doubt; inactive = no such curve, though single readings can be large; an effect the other way counts as inactive or inconclusive.

SMILES | Shiga inhibitor | FBPA Giardia inh | CHX counter | RE007 growth inh | LmPK inh | TbPYK inhibitor
Fc1ccc(-n2c(-c3ccco3)n[nH]c2=S)cc1 | – | – | – | – | ? | 8.9µM
CC(=O)NCCNc1nc(-c2ccccc2CN(C)C)nc2ccccc12 | · | – | · | · | · | ·
Cc1ccc(S(=O)(=O)N2CCN(C(=O)Cn3c(=O)cnc4ccccc43)CC2)cc1 | · | · | · | – | · | –
COc1cccc(CNC(=O)CSc2cc(C)[nH]c(=O)n2)c1 | · | · | · | · | · | –
N/N=C(/Cc1nc2ccccc2[nH]1)c1ccc([N+](=O)[O-])cc1 | 141 | – | 44 | 13µM | – | –
COc1ccc(CCN2CC(C(=O)N(C)CCOc3ccccc3)CCC2=O)cc1 (configuration not stated) | – | · | 26 | – | – | –
C/C(=N/NC(=O)c1ccc(Cn2cccn2)o1)c1cccc(NC(=O)c2ccncc2)c1 | – | – | 19 | – | – | –
O=C(Nc1ccc(O)c(-c2nc3ccccc3s2)c1)C1=COCCO1 | – | – | – | – | – | –
Cc1c(C(C)(C)O)[nH]c2cc(C(F)(F)F)ccc12 | – | – | – | – | – | –
COC(=O)Cn1c(C(=O)N2CCCC2)cc2c1C[C@H]1CN(C(=O)c3ccccc3)[C@@](Cc3ccc(OC)cc3)(C(=O)OC)[C@@H]21 | · | · | · | – | · | –
CCOC(=O)c1[nH]c(C)c(C(=O)Nc2ccc(C)c(Cl)c2)c1C | – | – | 9.0 | – | – | –
O=C(O)c1cccc(N2C(=O)c3ccc(Oc4ccc(Cl)cc4)cc3C2=O)c1 | – | – | 20 | – | – | –
COc1cc(C(=O)OCC(=O)Nc2ccc(C)cc2)cc(OC)c1OC | – | – | – | – | – | –
CC(C)(C)C(=O)NC(=S)Nc1sc2c(c1C(N)=O)CCC2 | – | – | 22 | – | – | –
O=C(Nc1ccc(F)c(F)c1)c1ccco1 | 88.7 | – | 45.1 | – | – | –
COc1ccc(C(=O)N2N=C(c3cccc(NS(C)(=O)=O)c3)CC2c2cccs2)cc1 (configuration not stated) | – | – | – | – | – | –
CSc1nsc(SCC(=O)NC2CCCCC2)n1 | – | – | 26.6 | – | – | –
N#CCCN(Cc1ccccc1)C(=O)c1nccnc1C(=O)O | – | – | – | – | – | –
N#C/C(=C\c1cccnc1)C(=O)Nc1ccccc1 | – | – | 18 | – | – | –
COC(=O)c1cc(NC(=O)CCc2c(C)nc3c(c(C)nn3C(C)(C)C)c2C)cc(C(=O)OC)c1 | · | · | · | · | · | –
COc1ccc2nc(NS(=O)(=O)c3ccc(NC(C)=O)cc3)sc2c1 | – | – | – | – | – | –
FC(F)(F)c1ccccc1-c1nc(NCc2cccnc2)c2ccccc2n1 | · | – | · | · | · | ·
CC(=O)c1ccc(Nc2nc(C)nc3c2oc2ccccc23)cc1 | – | – | – | · | – | ·
CCOc1ccc(NC(=O)Nc2ccccc2SC)cc1 | 66 | – | 33 | – | 7.9µM | –
COCC(C)n1c(C)cc(C(=O)COC(=O)CNC(=O)c2ccccc2)c1C (configuration not stated) | 86 | – | 53 | – | – | –
SMILES | Shiga inhibitor | FBPA Giardia inh | CHX counter | RE007 growth inh | LmPK inh | TbPYK inhibitor
CCCCCN=C(C)c1c(O)c2ccccc2oc1=O | 65 | – | 42 | – | – | –
CN1CCN(c2ccc(CNC(=O)C3Cc4c(-c5ccc(Cl)cc5)ccnc4O3)cc2)CC1 (configuration not stated) | · | · | · | – | · | –
COc1ccc2nc(NC(=O)CSc3nnc(C)s3)sc2c1 | – | – | 11.6 | – | – | –
CC1CCCN(C(=O)CCc2ccccc2)C1 (configuration not stated) | + | – | 9.3 | – | – | –
N#CCSc1nccc(/C=C/c2ccccc2)n1 | 40 | – | 42 | – | – | –
COc1ccc(/C=N/NC2=NCCCCC2)c(OC)c1 | – | – | – | – | – | –
Cn1nnc(NC(=S)NC(=O)c2cc3ccccc3o2)n1 | – | ? | 11 | – | – | –
COc1ccc2[nH]cc(CCN=C(NC(=O)c3ccccc3F)Nc3nc(C)cc(C)n3)c2c1 | · | · | · | · | · | –
C=CCn1c(=NC(=O)C2CC2)sc2cc(NC(C)=O)ccc21 | – | – | 27.7 | – | – | –
CN1CCN(c2ccc(NC(=O)c3ccc4c(c3)OCO4)cc2)CC1 | 72 | – | 42 | – | – | –
CC(=O)N1CC=CC1(CC(C)C)C(=O)NCCN1CCOCC1 (configuration not stated) | 54.8 | – | 34.1 | – | – | –
COc1ccccc1C1C=C(c2ccccc2)Nc2nnnn21 (configuration not stated) | 165 | – | – | – | – | –
COc1ccc(C(=O)Nc2ccc3nc4n(c(=O)c3c2)CCCCC4)cc1OC | · | · | · | – | · | –
CCC(=O)c1cn(CC(=O)NCc2ccco2)c2ccccc12 | 61 | – | 43 | – | – | –
ONCc1ccccc1 | – | ? | – | · | · | ·
O=C1CCC(C(=O)N2CCCCCC2)CN1CCc1ccc(Cl)cc1 (configuration not stated) | – | – | – | – | – | –
O=C(c1ccc(OC2CCN(CCc3ccccc3)CC2)cc1)N1CCCC(CCCO)C1 (configuration not stated) | – | – | – | – | – | –
Fc1ccc(NCc2ccccc2F)cc1Cl | – | · | – | – | – | –
COc1ccc(CNC(=O)C(=O)Nc2c3c(nn2-c2ccccc2)CSC3)cc1 | · | · | · | · | · | –
CC(C)NCCCOc1ccc(Cl)cc1Br | 36.4 | ? | 30.8 | – | – | –
COc1ccc(CCNC(=O)COC(=O)/C=C/c2cc(OC)c(OC)c(OC)c2)cc1OC | – | – | – | – | – | –
C=CCn1c(=NC(=O)c2cccs2)sc2cccc(OC)c21 | 53 | – | 28 | – | – | –
CN=CC1=C(O)c2ccccc2C1=O | 75.9 | – | 41.5 | – | – | –
CC1CCc2c(nc3sc4c(c3c2N)CCCC4)C1 (configuration not stated) | + | – | 37 | – | – | –
CC(C)(C)c1cc(C(=O)NN)n(Cc2ccc(F)cc2)n1 | – | – | – | – | – | –
SMILES | Shiga inhibitor | FBPA Giardia inh | CHX counter | RE007 growth inh | LmPK inh | TbPYK inhibitor
COc1ccc2c(c1OC)C(=O)N(c1ccc(O)cc1)C2=O | – | – | – | – | – | –
O=C(CN1C(=O)NC2(CCCCCC2)C1=O)N1CCN(S(=O)(=O)c2ccc(Cl)cc2)CC1 | – | – | – | – | – | –
O=C(NCCCn1ccnc1)Nc1ccc2c(c1)OCO2 | 75.8 | – | 38.7 | – | – | –
Cc1ccc(SCC(=O)Nc2cccc(-c3nnc(-c4ccco4)o3)c2)cc1 | 56 | – | 21 | – | – | –
CCCc1cc(-c2nc(-c3ccc(Br)cc3)cs2)ccn1 | – | – | 22 | – | – | –
CCS(=O)(=O)Nc1cccc(C2=NN(S(=O)(=O)c3ccc(C)cc3)C(c3cccs3)C2)c1 (configuration not stated) | – | – | – | – | – | –
Cc1ccc(C(=O)NCC(C)(C)O)cc1 | – | – | – | – | – | –

High-throughput results deposited in PubChem BioAssay by National Center for Advancing Translational Sciences (NCATS).
